The panel holds about 83,000 compounds, 20% with a hit somewhere; the sample as a whole holds those more often.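 Step 1: grow cells in 96-well plates. Step 2: add test compound at a single concentration. Step 3: incubate 48 h. Step 4: record percent growth.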 A number with no mark means an inactive call. Activity calls are given as the source filed them. The calls were made as follows: active = growth percent below 10; inactive = the rest.

The test system of the assay is HOP-62 NSCLC. The assay can be described thus: NCI-60 one-dose screen, 48 h (100 = growth as untreated, 0 = no growth, -100 = all killed). The conditions noted are these: 10 µM unless noted.
As for `CCCCCCNc1cc(C)nc2ccc(OC)cc12`, the growth is 73.1%.
To `Cc1ccc(C)c2c1C(=O)OC2=O` belongs 92.1%.
To `CCN(CC)CCCNC(=O)c1ccc(N)cc1O` belongs 95.6%.
With `O=[N+]([O-])c1ccc(-c2cc3c(Nc4ccc(OCc5cccc(Cl)c5)c(Cl)c4)ncnc3s2)cc1` the figure was 67.7%; with `COC(=O)Nc1nc2ccc(C(=O)C3CC3)cc2[nH]1`, 38.1%.
In the case of `CCOC(=O)C(O)C(O)(c1ccccc1)c1ccccc1` (centres undefined), the growth was 97%.
On to `N#Cc1cnn2c(-c3ccc(Cl)cc3)nc(NC3CC3)nc12`, for which the growth was 98.3%.
To `O=C(C[C@@]1(O)C(=O)Nc2c(Cl)ccc(Cl)c21)c1ccc(C2CC2)cc1` belongs 34.2%; to `CN(CCC(=O)/C(=C\c1ccccc1)c1ccc(Cl)cc1)Cc1ccccc1`, 47.6%.
To `CC1=NN(c2cccc(Cl)c2)C(=O)/C1=C\c1cn(CC(O)CN2CCCCC2)c2ccccc12` (centres undefined) belongs 73.6%; to `O=C(NCOC(O)C(Cl)(Cl)Cl)NCOC(O)C(Cl)(Cl)Cl` (centres undefined), 91.6%.
With `Cc1nn(-c2ccccc2)c2c1C(c1ccc([N+](=O)[O-])cc1)C(C#N)=C(N)O2` (centres undefined) the figure was 94.3%; with `O=[N+]([O-])c1ccccc1C(O)Cc1ccc2ccccc2n1` (centres undefined), 88%; with `N#Cc1cnn2c(-c3ccc(Cl)cc3)nc(NCCc3ccccc3)nc12`, 84.9%.
Consider `CCOC(=O)C(=CNc1ccccc1[N+](=O)[O-])C(=O)OCC`, for which the growth was 107%.
Turning to `Cc1ccc(NSc2ccccc2[N+](=O)[O-])cc1`, the growth was 24.8%.
To `CN(C)CCC(O)(Cc1ccccc1)c1ccccc1` (centres undefined) belongs 111%; to `CCOc1cc(N)ccc1C(=O)NCCCN(CC)CC`, 98.3%; to `COc1ccc(-c2nnc(SCC(=O)NC3=NN=C(c4ccccc4)CS3)o2)cc1`, 86.2%.
For `C#C[C@]1(O)CC[C@H]2[C@@H]3CC=C4c5sc(N=C(N)N)nc5CC[C@]4(C)[C@H]3CC[C@@]21C`, the growth is -37.5% (active).
To `CCCCCCCCN(CCCCCCCC)C(=N)c1ccnc2ccccc12` belongs -85.7% (active); to `COc1cc(-c2ccc(N=Nc3c(O)c(C(=O)Nc4ccccc4OC)cc4ccccc34)c(OC)c2)ccc1N=Nc1c(O)c(C(=O)Nc2ccccc2OC)cc2ccccc12`, 80.6%; to `O=C1c2ccccc2C2(c3ccc(O)cc3)c3ccccc3Oc3cccc1c32` (centres undefined), 31.5%.
To `Cc1c(Cl)cccc1NS(=O)(=O)c1ccccc1` belongs 112%; to `CN(C)c1cnccn1`, 90.3%.
As for `Fc1ccc(Nc2nc3nonc3nc2Nc2ccc(F)cc2)cc1`, the growth was -5.63% (active).
Regarding `Cc1nc2ccccc2c(/C=C/c2ccc(Cl)cc2)c1C(=O)/C=C/c1ccc(Cl)cc1`, the growth is -7.32% (active).
Consider `Fc1ccc(Nc2nc(Nc3ccc(-c4nc5ccccc5[nH]4)cc3)c3cn[nH]c3n2)cc1`, for which the growth was 85.6%.
To `Nc1ccc(-c2cc3c(Nc4ccc(OCc5cccc(F)c5)c(Cl)c4)ncnc3s2)cc1` belongs 62.3%; to `O=[N+]([O-])c1ccc(-c2cc3c(Nc4ccc(Cl)c(C(F)(F)F)c4)ncnc3s2)cc1`, 20.8%.
With `O=[N+]([O-])c1ccc(-c2cc3c(Nc4ccc(Sc5nc6ccccc6s5)c(Cl)c4)ncnc3s2)cc1` the figure was 36.1%; with `CCOC(=O)N1CCc2c(sc3c2C(=O)N[C@H](c2ccc(OC)cc2)N3)C1`, 68.4%; with `Cc1cn(C2CCCCC2)c(=O)[nH]c1=O`, 109%.
To `Cc1csc(NC(=O)c2sc3nc(-c4cccs4)ccc3c2N)n1` belongs 90.4%; to `Clc1ccc(-c2nc(NCCc3ccccc3)nc3c(NCCc4ccccc4)cnn23)cc1`, 85.3%; to `Cc1nc(C)c(-c2nn3c(-c4cccc(F)c4)nnc3s2)s1`, 98.7%.
`COc1ccc(-c2nnc(-c3ccc4c(c3)nc(-c3ccccc3)n4C3CCCCC3)o2)cc1`: the growth is 50.5%.
With `Cc1cc2c(F)c(Oc3ncnc(Nc4ccc(N5C[C@@H](C)N[C@@H](C)C5)cc4)c3C#N)cc(F)c2[nH]1` the figure was 75.8%.
To `CCN(CC)CCCNC(=O)c1ccc(N)cc1` belongs 98.5%.

For the origin of these results see PubChem BioAssay (NCI).
